# UHRF1 MBD2 ctr: UHRF1 methyl-DNA binding inhibition; inhibition, % at 4.4 µM; UHRF1 binding to methylated oligo, TR-FRET; Q96T88; AID 687016; 0.75% of 370,000 active; in the data active = inhibition above about 21%;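 note: UHRF1 SRA domain binding a hemimethylated CpG hairpin DNA probe; 0% = median of test compound wells and 100% = reference inhibitor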
# Target sequence (Q96T88 whole entry, looked up, the tested form may be a part): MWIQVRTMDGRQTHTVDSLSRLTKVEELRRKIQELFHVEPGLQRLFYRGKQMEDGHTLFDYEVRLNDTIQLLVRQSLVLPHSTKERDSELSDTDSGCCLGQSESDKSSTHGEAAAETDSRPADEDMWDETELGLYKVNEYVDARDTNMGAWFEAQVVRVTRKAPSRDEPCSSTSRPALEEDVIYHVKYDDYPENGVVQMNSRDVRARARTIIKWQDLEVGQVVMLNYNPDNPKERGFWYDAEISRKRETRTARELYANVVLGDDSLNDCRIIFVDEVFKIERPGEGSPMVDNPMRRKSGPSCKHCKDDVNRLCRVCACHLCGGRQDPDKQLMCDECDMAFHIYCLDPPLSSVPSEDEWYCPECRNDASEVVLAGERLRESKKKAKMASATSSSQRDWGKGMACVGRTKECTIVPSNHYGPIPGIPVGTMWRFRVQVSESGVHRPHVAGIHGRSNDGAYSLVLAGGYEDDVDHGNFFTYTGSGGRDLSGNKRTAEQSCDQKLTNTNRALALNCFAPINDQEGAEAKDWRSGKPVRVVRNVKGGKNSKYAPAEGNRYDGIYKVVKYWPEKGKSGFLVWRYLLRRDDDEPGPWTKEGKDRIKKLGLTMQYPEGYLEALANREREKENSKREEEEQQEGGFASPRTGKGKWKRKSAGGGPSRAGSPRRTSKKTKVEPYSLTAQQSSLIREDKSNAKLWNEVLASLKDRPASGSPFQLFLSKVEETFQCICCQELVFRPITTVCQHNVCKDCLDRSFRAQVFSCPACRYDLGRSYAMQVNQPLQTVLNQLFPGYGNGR
# PRMT1 FP inh: inhibitors of human PRMT1 | Q99873 | recombinant PRMT1, activity-based probe fluorescence polarization | inhibition, % at 2.79 µM | 1.3% of 370,000 active;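 active = inhibition above about 21% made by adding two undisclosed values, limit read from the data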
# MBD2 DNA inh: MBD2-methylated oligo binding inhibition; Q9UBB5; TR-FRET, MBD2 binding to methylated oligonucleotide; inhibition, % at 4.4 µM; 0.31% of 370,000 active; AID 686964; in the data active = inhibition above about 13%
# rCAG RNA binder: molecules binding r(CAG) RNA repeats | r(CAG) RNA repeat, TO-PRO-1 dye displacement fluorescence | inhibition, % at 3 µM | 1.3% of 370,000 active;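 active = inhibition above the plate cutoff, the mean of all test compounds on that plate plus 3 SD, cut at about 35% in these data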;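 note: 0% = DMSO alone and 100% = 100 µM mitoxantrone as full dye displacement; higher means more dye released from RNA so lower well fluorescence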
# ABHD5 PLIN5 PPI: ABHD5-PLIN5 protein interaction inhibition | inhibition, % at 4 µM | 0.78% of 360,000 active | Split G. princeps luciferase complementation, luminescence, 4 h | AID 602281 | Q00G26+Q8WTS1;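 active = inhibition above the mean inhibition across every tested compound plus 3 SD, cut at about 22% in these data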;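 note: 0% = DMSO only wells and the 100% control is not disclosed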
# LEDGF integ inh: blocks HIV-1 LEDGF/p75-dependent DNA integration; TR-FRET IN-LEDGF/p75 DNA integration, Eu/Cy5; inhibition, % at 3.7 µM; 0.64% of 370,000 active;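 active = inhibition above the screen-wide mean plus 3 SD, cut at about 13% in these data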;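 note: signal is the Cy5 over europium emission ratio at 671 and 618 nm; 0% = plate median of compound wells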
# IN multimer up: counter-screen for LEDGF/p75 integration inhibitors: HIV-1 integrase multimerization activators; activation, % at 7.7 µM; TR-FRET HIV-1 integrase multimerization, biochemical; 17% of 2,000 active; shares compounds with LEDGF integ inh; in the data active = activation above about 8.9%
# TR-FRET interf: counter-screen for LEDGF/p75 integration inhibitors: TR-FRET optical interference | shares compounds with LEDGF integ inh | TR-FRET optical interference counterscreen, HIV-1 IN multimerization | inhibition, % at 7.7 µM | 2,000 tested, under 10 active;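 active = inhibition above the mean over all tested compounds plus 3 SD, which no compound reached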;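 note: 0% = integrase with antibodies and DMSO and 100% = antibodies without integrase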
# IN-LEDGF confirm: LEDGF/p75-dependent HIV-1 integration inhibition, confirmation. shares compounds with LEDGF integ inh. TR-FRET LEDGF/p75-dependent HIV-1 integration, biochemical. inhibition, % at 3.7 µM. 36% of 2,000 active. AID 1053136; in the data active = inhibition above about 14%
# The depositor's hits bear a star; x = not tested or not shown. An excerpt weighted towards active compounds, which were near 4.1% of everything screened.
SMILES,UHRF1 MBD2 ctr,PRMT1 FP inh,MBD2 DNA inh,rCAG RNA binder,ABHD5 PLIN5 PPI,LEDGF integ inh,IN multimer up,TR-FRET interf,IN-LEDGF confirm
CCOC(=O)c1oc2c(O)c(O)ccc2c(=O)c1-c1nncn1-c1ccccc1,9,20,8,11,-6,45*,6,-20,40*
CCn1c(=O)n(CC(=O)N2CCC(C)CC2)c(=O)c2ccccc21,-2,1,-5,0,x,0,x,x,x
COc1cc(-c2cccs2)cc(=O)c2c(C)oc(C)c12,3,16,5,30,12,17*,1,-4,6
C/C(CC(=O)Nc1ccccn1)=N\NC(=O)c1ccccc1O,-5,2,-5,-1,8,38*,1,-4,46*
CCCCn1c(N)c(N(CC(C)C)C(=O)c2cc(-c3ccc(OC)cc3)nc3ccccc23)c(=O)[nH]c1=O,4,-1,7,2,1,1,x,x,x
Cn1c(NC(=O)c2ccccc2)nc(Cc2ccccc2)c1Cc1ccccc1,-2,-11,-5,0,x,25*,1,-4,27*
C=CCN1C(C(=O)OC)CN(Cc2cn(Cc3ccc(F)cc3)nn2)CCS1(=O)=O (centres undefined),14,-6,5,2,x,6,x,x,x
COc1ccccc1-n1c(SCc2cc(=O)oc3cc(O)ccc23)nc2ccccc2c1=O,1,2,0,32,5,3,x,x,x
O=C(NC(Cc1ccccc1)C(=O)O)/C(=C\c1ccco1)NC(=O)c1ccccc1Br (centres undefined),0,24*,1,22,3,16*,0,-2,1
CCN(CC)c1ccc2c(O)cc(=O)oc2c1,6,-1,-4,16,1,0,x,x,x
CCOc1ccc(NC(=O)COC(=O)c2cc(S(=O)(=O)N3CCCC3)ccc2C)cc1,2,0,3,2,-6,1,x,x,x
Oc1ccc(N=Cc2ccc(OCc3ccccc3)cc2)cc1,8,36*,-3,15,-2,34*,22*,-78,35*
O=C(NCc1cccnc1)C(=O)NCC1CCCO1 (centres undefined),1,-1,2,0,-3,-3,x,x,x
CC(/C=N/n1c(-c2ccccc2)n[nH]c1=S)=C\c1ccco1,-3,16,-3,27,16,16*,0,-2,10
Fc1ccc(CNc2ncccn2)cc1,2,-1,-2,0,-2,14*,2,-9,-5
O=C(COC(=O)c1cc(S(=O)(=O)N2CCOCC2)ccc1Cl)NC1CCCCC1,4,1,-6,1,-1,19*,0,-2,-1
COc1cc(NC(C)CCCN)c2ncccc2c1 (centres undefined),3,5,-12,9,-3,35*,2,-8,31*
NC(N)=N/N=C/c1ccc(OS(=O)(=O)c2ccccc2)cc1,-2,-2,-7,18,3,1,x,x,x
COc1cc(C(=S)N2CCOCC2)ccc1OS(=O)(=O)c1ccc(C)cc1,1,5,1,1,-2,20*,0,-1,-5
O/N=C/c1ccc2ccccc2c1,-3,-3,0,-1,-1,3,x,x,x
CCS(=O)(=O)N1CCC(C(=O)Oc2ccccc2OC)CC1,-1,2,-7,0,-8,22*,1,-5,2
COC(=O)C1CN(CCc2ccccc2)CCS(=O)(=O)N1Cc1ccccc1 (centres undefined),3,0,5,3,x,-4,x,x,x
O=S(=O)(Nc1ccc(O)c2ncccc12)c1ccccc1F,-6,3,-11,18,-17,29*,1,-6,44*
CC1=NN(c2ccccc2)C(=O)/C1=C/c1cccs1,18,3,10,4,-12,46*,3,-11,-1
COc1ccccc1Nc1nnc(SCc2cc(=O)n3cc(C)ccc3n2)s1,-1,-2,-3,5,2,36*,2,-8,-3
SMILES,UHRF1 MBD2 ctr,PRMT1 FP inh,MBD2 DNA inh,rCAG RNA binder,ABHD5 PLIN5 PPI,LEDGF integ inh,IN multimer up,TR-FRET interf,IN-LEDGF confirm
O=C(Nc1ccc(Br)cc1)OCCN1CCCC12CCC(c1ccccc1)CC2 (centres undefined),-1,-3,0,x,x,-5,x,x,x
C=CCN1CCN(C(c2ccccc2)c2nnnn2CCC(C)C)CC1 (centres undefined),0,1,1,-10,1,56*,-4,16,-1
CC(=O)NC(C)(c1ccccc1)c1nc(-c2cccc(C#N)c2)cs1 (centres undefined),-4,-2,-4,0,-3,14*,-1,3,-3
COc1cccc2[nH]c3ccccc3c(=O)c12,x,x,x,x,-6,x,x,x,x
Cc1nc(NC(=O)COC(=O)/C=C/c2ccco2)c(Cl)cc1Cl,19,20,-2,27,15,33*,2,-7,0
COc1ccc(-c2cc(C(=O)NN=Cc3ccccc3F)[nH]n2)cc1,0,-1,5,3,x,-5,x,x,x
O=C(N/C=C/c1ccco1)NCc1ccccc1,23*,12,7,20,2,28*,14*,-73,44*
COc1cc(N=C2C(=O)N3c4c(cccc42)C(C)=CC3(C)C)cc(OC)c1,-13,5,-13,4,-4,5,x,x,x
Cc1ccc(/C=C/C(=O)NCCc2c[nH]c3ccccc23)o1,1,5,-3,1,2,-2,x,x,x
O=C(Nc1c(-c2ccc3c(c2)OCO3)[nH][nH]c1=O)c1cccc(C(F)(F)F)c1,14,-4,2,12,-69,20*,2,-11,-3
CC1=NN(c2cccc(C(=O)O)c2)C(=O)/C1=C\C=C/c1ccccc1,-1,-1,-2,14,20,16*,7,-24,16*
Cc1c(-c2cccc(Cl)c2)nc2ccccc2c1C(=O)NC1CC1,3,-1,0,-1,0,21*,0,0,-3
Cn1cccc([N+](=O)[O-])c1=O,2,4,0,1,4,-4,x,x,x
N#CC1CCN(c2nc(-c3ccc(Br)cc3)cs2)CC1,10,-1,1,x,x,0,x,x,x
